We go through 40 compounds from PubChem BioAssay (NCI).

About 83,000 compounds went through this panel and 20% of them were active in at least one assay; those are over-represented in the sample as a whole.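 Activity criterion: percent growth below 10, measured after cells in 96-well plates were exposed to a single compound concentration for 48 hours.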 Values without a mark were called inactive. Calls of active or inactive are those of the source.

The subject of the assay is LOX IMVI melanoma. Briefly: NCI-60 one-dose screen, 48 h (100 = growth as untreated, 0 = no growth, -100 = all killed). Particulars: 10 µM unless noted. On the procedure: Growth inhibition of the LOX IMVI human tumor cell line is measured as a screen for anti-cancer activity. Cells are grown in 96 well plates and exposed to the test compound for 48 hours. Compounds are tested at a single concentration, which is 10^-5 M for most compounds. The reported endpoint is percent growth (GI% or GIPRCNT), where numbers from 0 - 100% represent growth inhibition, and numbers from -100% - 0 represent cell death. For example, a value of 40 represents 60% growth inhibition. A value of 0 means no net growth occurred over the course of the experiment. A value of -40 indicates 40% of cells at the beginning of the experiment died by the end of the experiment. A value of -100 means all cells are dead at the end of the experiment.
NCI-60 Human Tumor Cell Lines Screen was performed using the standard one-dose NCI protocol, which is described in more detail at https://dtp.cancer.gov/discovery_development/nci-60/default.htm.
Compounds with GIPRCNT values below 10 were considered active. Activity score was based on GIPRCNT using the following formula: […]
Score is 0 for GIPRCNT values of 100 or above, 50 for GIPRCNT values of 0, and 100 for GIPRCNT values of -100.
For `CCN(CC)CCCNCc1cc(-c2ccccc2)nc2ccccc12`, the growth was 9.8% (active). Next, `CCOC(=O)n1cc(C2=C(c3ccc(OC)c(OC)c3)COC2=O)c2ccccc21`: 39.1%. As for `CC(C)c1ccc(/C=N/N=C(N)N)cc1`, the growth was 83.6%.

In the case of `O=C(CCN1CCCCC1)c1ccc2ccccc2c1`, the growth is 93.3%. `CCOC(=O)CCC[P+](c1ccccc1)(c1ccccc1)c1ccccc1`: the growth was 83%.

In the case of `COCc1nc2ccccc2[nH]1`, the growth was 99.3%. Next, `FC(F)(F)c1ccc2c(c1)Sc1ccccc1N2`: 104%; `Cc1cccc(C[C@H](NC(=O)Nc2ccc(Cl)cc2F)C(=O)N[C@@H]2C(=O)N3C[C@H](O)C[C@H]3C(=O)N3CCCC[C@H]3C(=O)N[C@@H](C)C(=O)N3C[C@H](C)C[C@H]3C(=O)O[C@H]2C)c1`: 9.07% (active).

`Cn1cc(-c2noc(C(=O)c3cn(C)c4ncc(Br)cc34)n2)c2ccccc21`: the growth is 96.8%. Next, `CC(C)OC(=O)Nc1cc(F)c(F)cc1F`: 109%; `CCCCC(CC)COC(=O)C[N+](C)(C)CCOC(c1ccccc1)c1ccccc1` (stereo not given): 1.39% (active). Next, `NC1=NC(=O)NC1(c1ccccc1)c1ccccc1`: 91.3%.

With `C=C(C)[C@@H]1CC[C@]2(C(=O)NCCCCCCN(CCCN)CCCN)CC[C@]3(C)[C@H](CC[C@@H]4[C@@]5(C)CC[C@H](OCCCN)C(C)(C)[C@@H]5CC[C@]43C)[C@@H]12`, the growth was 5.71% [100 µM] (active).

Turning to `Cc1ccc(Cn2c(O)c(N=NC(=O)c3ccc(S(N)(=O)=O)cc3)c3ccccc32)cc1`, the growth is 103%. For the compound `O=C(NNc1ccc(-c2ccccc2)nn1)c1ccccc1`, the growth was 98.9%. `CC(C)CSc1ncnc2nc[nH]c12`: the growth is 98%. Regarding `COc1cc2c(cc1OC(C)=O)C(=O)CCCC2`, the growth is 95.6%. The value for `COc1ccc(/C=C/C(=C/c2c(O)[nH]c3cc(Br)ccc23)N=O)cc1` was 90.8%; that for `C=C(C)[C@@H]1CC[C@]2(C(N)=O)CC[C@]3(C)[C@H](CC[C@@H]4[C@@]5(C)C/C(=C/c6cccnc6)C(=O)C(C)(C)[C@@H]5CC[C@]43C)[C@@H]12` was -41.5% [100 µM] (active).

On to `CCN1c2ccccc2C(Cl)(c2ccc(N(C)C)cc2)c2ccccc21`, for which the growth is 18.9%.

As to `C[C@]12CCc3c(ccc4cc(O)ccc34)[C@@H]1CC[C@H]2O`, the growth is 96.4%. In the case of `COc1ccc(/C=C(/C(=O)c2ccc(Cl)cc2)C(=O)C(F)(F)F)cc1`, the growth is 95.6%. The value for `Cn1cc(-c2noc(-c3cn(C)c4ncc(F)cc34)n2)c2cc(Cl)ccc21` was 52.5%. Regarding `COc1ccc(-c2cc(-c3ccc(Cl)cc3)nc(SCCCCCCC(=O)NO)n2)cc1`, the growth is -17.6% (active). As for `C[C@H]1[C@H](C)CC[C@]2(C(=O)N3CCN(C)CC3)CC[C@]3(C)C(=CC[C@@H]4[C@@]5(C)C/C(=C/c6ccco6)C(=O)C(C)(C)[C@@H]5CC[C@]43C)[C@H]12`, the growth is -6.24% [100 µM] (active). As for `NC(=S)Cc1ccccc1`, the growth was 0.449% (active).

In the case of `CCCCCCCCCCCCNC(=S)N/N=C/c1ccccc1O`, the growth is 60.5%.

`c1nc(N2CCOCC2)c2[nH]ccc2n1`: the growth is 99.8%.

Take `CC1Cc2c(ncnc2-n2cnc3ccccc32)N(C)c2ccccc21` (stereo not given): the growth was 44.9%.

Take `COc1ccc(C2=C(c3cn(C)c4ccccc34)C(=O)OC2)cc1OC`: the growth is 49.6%. Next, `COc1ccc(C(=O)c2nccc3cc(OC)c(OC)cc23)cc1OC`: 93.3%; `CCN(CC)c1ccc(/C=C/C=C2\NC(=O)NC2=O)cc1`: 33.2%. Next, `CCOC(=O)c1nn(C2CCCCO2)c2ccc(NS(=O)(=O)c3ccc(C)cc3)cc12` (stereo not given): 99.3%; `N#C/C(C(=O)c1ccccc1)=C1/C(=O)Nc2ccc(Br)cc21`: 103%.

For the compound `COCCCNc1nc(NC(=O)c2cc(Br)cc(C(F)(F)F)c2)cc(-c2cccnc2)n1`, the growth was 104%.

Take `O=S(=O)(NCCNc1nccc(-c2c(-c3cccc(F)c3)nc3occn23)n1)c1ccc(C(F)(F)F)cc1`: the growth was 95.8%. The value for `COc1ccc2nc3cc(Cl)ccc3c(Nc3ccc(O)c(CN4CCCC4)c3)c2c1` was -68.6% (active); that for `CCCCC1COc2cccc3c2N1C=C/C3=C\C(=O)n1ccc2ccccc21` (stereo not given) was 76%; that for `C#C[C@]1(O)CC[C@H]2[C@@H]3CC=C4c5nc(Nc6ncccn6)sc5CC[C@]4(C)[C@H]3CC[C@@]21C` was 26.9%. The value for `O=C(O)c1cc([N+](=O)[O-])ccc1Br` was 94.7%.
